Data on 108 sequences can be found in PubChem BioAssay AID1508600 (Functional Genomics Laboratory (NCATS/FGL), 2020).

In all, about 53,000 sequences went through this assay and about 3,700 (7%) were called active. The entries come from a sample that favours actives as a whole. Unmarked numbers belong to inactive results.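 Rule for the calls: active = gene knockdowns whose robust z-score for IL-1 alpha signal is at least 2 or at most -2, so actives lie on both sides; inactive = the rest.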

A short description of this assay: Components of the Cytosolic LPS Sensing Pathway: Gene Identification via Genome-wide siRNA Screen. The note with it: RAW264.7 macrophages, IL-1a HTRF, actives lie on both sides, screened at 100 nM (by protocol), cells primed 5 h with Pam3CSK4 first. An excerpt:
Non-canonical inflammasome activation by cytosolic LPS is a critical component of the host response to Gram-negative bacterial infection, however we lack a comprehensive understanding of the cellular processes that control this pathway. Here we describe a genome-wide siRNA screen to identify genes regulating the mouse macrophage IL-1 alpha response to cytosolic LPS.
RAW264.7 cells were maintained in complete DMEM media, comprising DMEM with 4.5 g/L glucose, 10% FBS (Gemini Bio-Products, West Sacramento, CA), 2 mM Glutamine (Lonza) and 20 mM HEPES (Lonza), hereafter complete DMEM.
The RNAi screen was conducted in 384-well format using the Ambion Silencer Mouse Genome siRNA Library (#4391425), which consists of three unique, nonoverlapping, nonpooled siRNAs for each of 17,000 gene targets. siRNA reagents ([…]) were stamped into 384-well white flat-bottom microplates (Corning, 3570) using a Velocity11 VPrep liquid handling system (Agilent) integrated into a BioCel robotic platform (Agilent) in columns 1-22, leaving columns 23-24 empty for negative (Ambion, Negative control #1) and positive (mouse Casp4) controls, respectively. The median value of each plate's negative control column was used to normalize sample wells, and the positive control was used to assess transfection efficiency and assay performance.
Lipofectamine RNAiMAX Transfection Reagent ([…]; Invitrogen) was added in […] serum-free, antibiotic-free media to plate wells using a Thermo Scientific Matrix WellMate and Microplate Stacker. Plates were incubated for 45 min at room temperature to allow for the sufficient formation of siRNA-lipid complexes. Cells were seeded at a density of 1x10^4 cells per well in 20 microL media containing 20% (vol/vol) FBS without antibiotics. The final concentration of siRNA in each well was 100 nM. Cells were cultured for 48h at 37 degrees C in 5% CO2 before addition of […] of TLR ligand Pam3CSK4 for 5 hours. The medium was then removed, replaced with […] growth media and cell were transfected with […] of LipidA and TransIT-TKO (Mirus) for 24 hour. At the end of the LipidA treatment, […] of supernatant was transferred to a 384 Greiner Bio-one non-binding low volume plate and […] of IL-1a HTRF reagent (Cisbio, 62MIL1APEH) was added and incubated at room temperature overnight. The plates were read on an EnVision plate reader (PerkinElmer). Cell viability was measured by adding 20ul Cell Titer Glo to the original plate and running a luminescence read on the EnVision. The quantified IL-1a signal for each siRNA gene-targeted well was divided by the median of the negative control wells and multiplied by 100 to achieve a negative control normalized value for each well/siRNA. This normalized value was then used to generate a robust z-score by first taking the log of each value and then by subtracting the median and dividing by the […].
As to GGAUCUGAAGAUGAUGAACTT against Ces2e, the z-score was 0.0623. Regarding GGUUUAUGCAAUGAAGCUUTT against Rock2, the z-score was -0.0928. The figure for GGCCAUCCAUUGAAGACAUTT against Stk-ps2 is 1.05; for CCAUUUAAGUGUGUGUUAATT against Rbmx it is 0.475. Turning to GGCAAACGAAACACUAGCATT against Cacna1d, the z-score was 4.94 (active). As for GGACCAGUUUAUCCAGCACTT against Mc3r, the z-score is -0.699. As for GGGAAAGACCAUGUUUGUATT against Ttbk2, the figure is 0.493; as for GGUAUUAGAAAUCCUGAUCTT against Pias2, -0.716. CCUGGCAGUAAAAGAUUGCTT against Ndst3: the z-score was 0.836. The figure for GCCUUUGUGUUACAAUAUGTT against Fermt2 is 0.487; for GCACGAUGUACCUGAAUCUTT against Ifitm5 it is 0.387. As for CCUCAAACUCGGUUUGAUUTT against Acp6, the figure is -0.773. As for GGAUAAGGUAGAAUUACUGTT against Slc26a4, the figure is 3.06 (active); as for GGUCUGGAUGCUUUAGAAUTT against Fam114a1, -0.373. Take GGGCUAAUUGUGAACAUUUTT against Slc7a1: the z-score was 3.35 (active). The figure for GCUAAGAAACUGGUCUCAUTT against Reg4 is -0.151. CCUCGAGAGACUUUCAUGGTT against F2: the z-score is -0.475.

With GGAACUUGGAAUUUAGUUGTT against Pla2g4b, the z-score was 1.43. Turning to GGAAGGAUUGCCUUUAGGATT against Rbm12b2, the z-score is 0.29. The figure for GGGUUUCUUGAUUCUGACCTT against Ccl5 is -2.33 (active). Regarding CUCUAUCUCAUUGCAGUCCTT against Olfr671, the z-score was -0.0809. The figure for GGACGAUUGCCAUAUGAACTT against Ice2 is -0.99. Turning to GUUUCUUCCAAACUCCAUCTT against Olfr487, the z-score is 0.622.

With GGAAAUCCAACUUCUUUCATT against Ebf2, the z-score was 2.7 (active). Regarding CCCUAGAUGGCCGAAAUAUTT against Dazap1, the z-score is -1.47. Consider GCCACCGAACCUAUAAAGCTT against Scd4, for which the z-score was 0.265. CCCUAACAUUGAGAUGAUUTT against Peg10: the z-score is -0.369. The figure for GGCAACCAUAGACGAUGAATT against Rerg is -2.38 (active); for GCUACUAAACAAGCCGGCATT against Msl1 it is 0.341. As for GGGACAUGUUUUGAUAAAGTT against Yy1, the figure is -0.591; as for CGCCCUUGGAGGUUAAUCATT against Nsg2, 0.26; as for CCUAGGAUAGAGAUUGUUGTT against Ndufaf3, 0.135. The figure for GGCAAUAACAUUCGGUAUUTT against Snrpd1 is -2.29 (active); for CCUACAGCAACCAUAAGGATT against Plch2 it is -1.6. For AUCUGUUCCGGAGGAAUUUTT against 1700029I15Rik, the z-score was 3.85 (active). On to GGACGAGAACAUCUUAAUCTT against Pim1, for which the z-score is 1.58. The figure for CCCAGCAACUACUGGAAACTT against Tas2r139 is -0.293; for CCAAAGCUAAAACGGGUGGTT against Tppp3 it is 0.597. In the case of GGUGUUUGUGACUCUGGGUTT against Mc4r, the z-score is 2.77 (active). The figure for GGCUUUCUCCAAGCUAUAUTT against Tdgf1 is -1.83; for GCCAUAGGAGUGAUUGGAUTT against E130018O15Rik it is -1.66; for CGAGAUCAUCUCAAAUAUCTT against Man2a1 it is -0.0408. As for GCUGUAAUUCCUAAGUUAUTT against Ubxn6, the figure is 0.268. CCAUGAGAACCUGAUGAAUTT against Pag1: the z-score was -2.38 (active). As for GGUGUUCAGAUGGUUCCCATT against Exosc1, the figure is -1.19. The figure for GCAUCGCAUUUAAAUAGAATT against 4833408A19Rik is 0.965; for CGUGAUGUACAUGCAGGAUTT against Slc48a1 it is 2.83 (active). For GCUCGAUAUUUUGAAGUCCTT against Cntd1, the z-score was 0.693. Consider CCACAGACAGUUAUUACUGTT against Adgre1, for which the z-score was -1. The figure for GGUGAACAGUUGAUUUCAUTT against Smim10l2a is 1.48; for GCAGUCGAAGCACUAAAAATT against Dnaaf2 it is 0.412; for GGCCUGUAAAAACUAUUGGTT against Mcpt4 it is 0.122. On to GGCCACCUAUGAUGGAAAUTT against Kdelr2, for which the z-score is -0.379. For GGUUCUGAAGAUGGAGGUUTT against Ttbk2, the z-score is 1.22. The figure for GGUGAACCUCAACAGACUCTT against Gtf3c4 is -1.7; for GGAGAAAUGUCAGUGCGAUTT against Mlc1 it is 0.431. For the sequence GGACCUGGUUCAGGUAUCATT against Col6a3, the z-score was -2.17 (active). With GCCUAGAAAGUCUGAAUAATT against Ifng, the z-score is 0.203. Take GGAUUUUUGACUGUGAUUCTT against Pak1ip1: the z-score is -1.57. Consider GGCAGCUAGAGAGAAUCCUTT against Akr1c12, for which the z-score is -2.45 (active). In the case of UAGAAUUGAUUGAGGACUCTT against Ly6c1, the z-score was 0.602. With AUCUCUCGGUGGUGGACUGTT against Olfr1474, the z-score was 0.583.

With GGGUGUUUUUAAGUGUCCCTT against Zfp574, the z-score is 0.475.

Consider CGAUGUACUCCAUGUUGGGTT against Bpifb6, for which the z-score is 3.47 (active).

With GGUACAGGAAACUCAAAUATT against Lrrc4, the z-score was 0.318. The figure for GGCCACUUGUCUCAUUGUGTT against Xlr4c is -1.93. Turning to GCUAACAUUGUAAAUGCACTT against Dmrta1, the z-score was 0.467.

On to CCUAUUUUAACCUUACGUGTT against Bdh1, for which the z-score was -0.443. The figure for GGCCAAACUGGAUUACUUATT against Tmprss11c is 1.26; for GCAUCAGAUUAUCUCACUGTT against Mtrf1l it is 0.261; for GGAACUGACAGCUAUGAACTT against Atp6v1d it is -0.845. For GCCCUUUCCGUCUGAAAUCTT against Hydin, the z-score is 2.06 (active). As to GGUCCUUUCCCAUAACCUGTT against Swap70, the z-score was -0.922. The figure for CCACGGAGACAACUUAGUATT against Scfd2 is 0.568; for GCACCAGUCGGUAUUCACATT against C1qc it is -0.665; for GCUUGUAUUGCUUGUCUUUTT against Olfr172 it is 1.89.

Turning to CCAGAUGCUCGAUUCAGUGTT against Crim1, the z-score is -0.44. As for GCGGCGAUACUUCUACUUGTT against Grk2, the figure is -0.584; as for GCCGAUGUCAGUGGUUAAATT against Bmx, 0.198. As for CGCAGGUAUACAGGACUGCTT against Rhox8, the figure is 2.33 (active); as for CCGCAUGAACUUCCUACAGTT against Ugt1a1, 1.2; as for GGUACCGGAGUCUGAAACATT against Drp2, -2.53 (active). With GGAAAAGUAUUGGUAGACGTT against Steap4, the z-score is -1.73. As for CCAAUAAGGCAUAUGUUUUTT against Scarb2, the figure is -0.608; as for GGACAACUCGAGUCUUAAATT against Poln, 1. As for GUUCUCAAGUAUCCCAGGCTT against 1110006O24Rik, the z-score is -0.661. Turning to CCUAUGUAUCUCAUCGCUGTT against Sox11, the z-score is 0.819. The figure for CGGGCAUGAUGAAUCGAUGTT against Ldhd is 1.83; for GCCAACAGUAACGGUAUUGTT against Patz1 it is -2.04 (active); for GGUAGCUUAGAGGACUAACTT against Cidec it is -1.78.

As for GGAUAAAUGCCAUUUUGGATT against Cpeb1, the z-score is -0.664.

As to GGUAAACUUGACAAUAGGATT against Zc3h14, the z-score is -0.512. GGGCAAUGUGUUUAUGUAUTT against Tmem30a: the z-score was -0.264. Regarding GCAGUGCGAUUGCUUACAGTT against Tube1, the z-score is 1.07.

Take UAUUCUAUCCGAACACCUUTT against Gm4884: the z-score is 2.19 (active). The figure for GGAAGACACUCCUCUGCUCTT against Oca2 is 1.63. As for GGAAAAAAGGAUUUCAAACTT against Rad9b, the z-score was 1.3. On to GGAGACAACUGUCAAGCUGTT against Igdcc4, for which the z-score was -0.0921.

As for GGAUCUGUGAGAAUCAUAGTT against Rabgap1l, the z-score is -2.24 (active). The figure for GGAGCUCUCGAAGGAUUGUTT against Eda2r is -0.768. As for GGAUUUUGUUUCAGGUGGATT against Itgb8, the z-score was 1.78. As to GGCCUUGUACUUACACAAGTT against Rspo1, the z-score is 0.398. On to GAUACAGAAUGUCUCAUCCTT against Olfr1128, for which the z-score is 0.307. As for CGCGAUUCAGCUCAUUCUCTT against Slitrk1, the z-score was 0.83.

Turning to GACAGAAAUAUAGACUCGATT against Ppp1r42, the z-score is -2.45 (active). For the sequence GGAAAAAUAGGUCGAAUGATT against Arntl, the z-score is 0.229. The figure for GCCACUAUCUGGAUAAGGATT against Ftl1 is -3.54 (active); for GGAGGUAAAGGAAAACUCUTT against Fmo1 it is 0.27.
